Assay results published in PubChem BioAssay (EPA / NIEHS).
Active and inactive are the calls of the source. The calls were made as follows: active = hit-call score of the fitted dose curve at least 0.9, where 1 is the maximum; inactive = score below 0.9.

What was measured:
[1] = target: Transcription factor E2F1 (Homo sapiens) (UniProt Q01094); experiment: ATG_E2F_CIS: Attagene CIS-FACTORIAL HepG2 Assay for human E2F Transcription Factor 1 (AID 2282935); conditions: HepG2 Attagene cis-reporter, E2F reporter RNA transcripts; actives raise or lower the signal
Sequence of Transcription factor E2F1 (Homo sapiens) (Q01094 whole entry, looked up): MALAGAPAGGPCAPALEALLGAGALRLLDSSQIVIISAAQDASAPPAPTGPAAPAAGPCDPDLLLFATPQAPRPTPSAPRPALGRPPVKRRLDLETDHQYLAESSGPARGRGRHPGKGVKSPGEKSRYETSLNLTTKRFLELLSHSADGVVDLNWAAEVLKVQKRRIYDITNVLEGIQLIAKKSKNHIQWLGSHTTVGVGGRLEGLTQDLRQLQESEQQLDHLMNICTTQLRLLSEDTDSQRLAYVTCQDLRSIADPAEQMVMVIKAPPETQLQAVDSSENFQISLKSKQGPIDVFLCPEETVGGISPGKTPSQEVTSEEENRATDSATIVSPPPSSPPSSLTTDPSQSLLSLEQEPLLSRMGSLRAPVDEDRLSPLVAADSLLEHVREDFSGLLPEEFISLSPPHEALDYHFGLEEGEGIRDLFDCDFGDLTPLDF
How it was run: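 Cis-element reporter mRNA induction in transiently transfected HepG2, 24 h exposure. Activity fitted in both directions relative to DMSO negative control.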

[2] = ATG_E_Box_CIS: Attagene CIS-FACTORIAL HepG2 Assay for human Enhancer Box (E-box) (AID 2282936); conditions: HepG2 E-box cis-reporter transcription, actives raise or lower the signal
How it was run: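 Cells: HepG2 (human liver), transient MRTU transfection. Exposure 24 h. RNA → oligo(dT) RT → PCR → 6-FAM label → HpaI → CE. Activity fitted both directions relative to DMSO.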

[3] = ATG_M_61_CIS: Attagene CIS-FACTORIAL HepG2 Assay for M61 Transcription Factor (Internal Marker) (AID 2282937); conditions: HepG2 Attagene CIS-FACTORIAL M61 internal marker reporter; actives raise or lower the signal
How it was run: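 HepG2 cells transiently transfected with cis-element-driven multiple reporter transcription units, dosed for 24 h. Reporter mRNA measured by RT-PCR, 6-FAM primer-extension labelling, HpaI digestion and capillary electrophoresis; bidirectional fit versus DMSO baseline.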

[4] = ATG_EGR_CIS: Attagene CIS-FACTORIAL HepG2 Assay for human Early Growth Response 1 (EGR1) (AID 2282938); conditions: HepG2 Attagene CIS-FACTORIAL EGR reporter mRNA; actives raise or lower the signal
How it was run: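 HepG2 cells transiently transfected with cis-promoter-driven multiplexed reporter transcription units; reporter mRNA measured 24 h after compound dosing by RT-PCR, 6-FAM primer extension, HpaI digestion and capillary electrophoresis. Bidirectional fit versus DMSO baseline.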

[5] = ATG_M_19_CIS: Attagene CIS-FACTORIAL HepG2 Assay for M19 Transcription Factor (Internal Marker) (AID 2282939); conditions: HepG2 Attagene CIS-FACTORIAL M19 internal marker reporter; actives raise or lower the signal
How it was run: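 HepG2, MRTU transient transfection, 24 h dosing. Total RNA → RT-PCR → 6-FAM primer extension → HpaI digest → CE fluorescence. Bidirectional curve fit, DMSO negative control.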

[6] = ATG_ERE_CIS: Attagene CIS-FACTORIAL HepG2 Assay for Estrogen Response Element (ERE) (AID 2282940); conditions: HepG2 ERE cis-reporter, Attagene RNA transcript; actives raise or lower the signal
How it was run: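 After a 24 h chemical treatment, RNA from reporter-transfected HepG2 cells is reverse-transcribed, PCR-amplified and fluorescently labelled. Fragments separated by capillary electrophoresis give reporter signal; DMSO serves as negative control.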

[7] = ATG_Ets_CIS: Attagene CIS-FACTORIAL HepG2 Assay for human Erythroblast Transformation Specific (ETS) (AID 2282941); conditions: HepG2 ETS cis-reporter transcription, actives raise or lower the signal
How it was run: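 HepG2 cells transiently transfected with cis-promoter reporter transcription units were dosed for 24 h; reporter mRNA was measured by RT-PCR, 6-FAM primer extension, HpaI digestion and capillary electrophoresis, with bidirectional fitting against DMSO baseline.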

[8] = target: Hepatocyte nuclear factor 3-beta (Homo sapiens) (UniProt Q9Y261); experiment: ATG_FoxA2_CIS: Attagene CIS-FACTORIAL HepG2 Assay for human Forkhead box A2 (FOXA2) (AID 2282942); conditions: HepG2 cis-reporter transcription factor activity, 24 h; actives raise or lower the signal
Sequence of Hepatocyte nuclear factor 3-beta (Homo sapiens) (Q9Y261 whole entry, looked up): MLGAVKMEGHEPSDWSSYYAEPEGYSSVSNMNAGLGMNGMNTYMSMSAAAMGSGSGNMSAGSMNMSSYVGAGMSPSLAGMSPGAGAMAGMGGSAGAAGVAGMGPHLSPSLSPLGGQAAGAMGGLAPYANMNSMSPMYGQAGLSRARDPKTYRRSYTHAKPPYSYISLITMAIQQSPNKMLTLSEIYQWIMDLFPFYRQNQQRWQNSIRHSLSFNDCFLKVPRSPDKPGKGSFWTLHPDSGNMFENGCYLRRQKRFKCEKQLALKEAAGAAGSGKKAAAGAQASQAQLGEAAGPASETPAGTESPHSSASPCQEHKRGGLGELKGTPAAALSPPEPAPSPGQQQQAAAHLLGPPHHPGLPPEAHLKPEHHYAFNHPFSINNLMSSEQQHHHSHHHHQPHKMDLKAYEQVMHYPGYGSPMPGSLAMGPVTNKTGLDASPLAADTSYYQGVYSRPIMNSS
How it was run: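 HepG2 cells transiently transfected with multiple cis-regulated reporter transcription units, dosed for 24 h. Reporter mRNA measured by RT-PCR, 6-FAM labelling, HpaI digestion and capillary electrophoresis; bidirectional fitting against DMSO baseline.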

[9] = ATG_FoxO_CIS: Attagene CIS-FACTORIAL HepG2 Assay for human Forkhead box O (FoxO) (AID 2282943); conditions: HepG2 Attagene cis-reporter, FoxO element, mRNA; actives raise or lower the signal
How it was run: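 Endogenous transcription factor activity read from multiplexed cis-promoter reporter transcripts in transiently transfected HepG2, 24 h after dosing. Reporter RNA measured via RT-PCR plus capillary electrophoresis of FAM-labeled products; gain or loss relative to DMSO.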

[10] = ATG_GATA_CIS: Attagene CIS-FACTORIAL HepG2 Assay for human GATA Binding Protein (AID 2282944); conditions: HepG2 GATA cis-element reporter, Attagene multiplex mRNA; actives raise or lower the signal
How it was run: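 Cells: HepG2, transiently transfected with cis-regulated reporter transcription units. Exposure: 24 h. Detection: RT-PCR plus capillary electrophoresis of FAM-labeled fragments. Analysis: bidirectional, DMSO as baseline.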

[11] = ATG_GLI_CIS: Attagene CIS-FACTORIAL HepG2 Assay for human Zinc Finger Protein GLI1 (AID 2282945); conditions: HepG2, Attagene cis-factorial reporter mRNA, GLI element; actives raise or lower the signal
How it was run: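 Bidirectional curve fits relative to DMSO, using reporter mRNA levels from RT-PCR plus capillary electrophoresis. Cells were HepG2 transiently carrying cis-regulated reporter constructs, harvested 24 h after dosing.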

[12] = ATG_GRE_CIS: Attagene CIS-FACTORIAL HepG2 Assay for human Glucocorticoid Response Elements (GRE) (AID 2282947); conditions: HepG2 GRE cis-reporter, Attagene multiplex mRNA; actives raise or lower the signal
How it was run: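 Transient MRTU transfection of human HepG2 liver cells; cis-regulated reporters report endogenous factors. 24 h dosing → RNA isolation → RT-PCR → 6-FAM primer extension → HpaI cut → CE fragment analysis. Bidirectional fit, DMSO negative control.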

[13] = ATG_ISRE_CIS: Attagene CIS-FACTORIAL HepG2 Assay for human Interferon Regulatory Factor 1 (IRF1) binding to an Interferon-Stimulated Response Element (ISRE) (AID 2282948); conditions: HepG2 ISRE cis-reporter (Attagene), mRNA transcription readout; actives raise or lower the signal
How it was run: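 HepG2 cells transiently transfected with multiplexed cis-promoter reporter units; after 24 h compound exposure, reporter mRNA quantified by RT-PCR, FAM labelling, HpaI digestion and capillary electrophoresis. Bidirectional fit versus DMSO baseline.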

[14] = ATG_M_32_CIS: Attagene CIS-FACTORIAL HepG2 Assay for M32 Transcription Factor (Internal Marker) (AID 2282949); conditions: HepG2 Attagene cis-factorial M32 reporter, mRNA; actives raise or lower the signal;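 also: background control marker of the multiplexed CIS panel rather than a real target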
How it was run: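 Fluorescent capillary electrophoresis peaks of HpaI-digested, FAM-labelled RT-PCR reporter products give the signal. Source: transiently transfected human liver HepG2 cells, 24 h after chemical dosing; bidirectional fitting against DMSO.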

[15] = ATG_M_06_CIS: Attagene CIS-FACTORIAL HepG2 Assay for M06 Transcription Factor (Internal Marker) (AID 2282950); conditions: HepG2 Attagene CIS-FACTORIAL M06 internal marker reporter; actives raise or lower the signal
How it was run: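 Measured 24 h post-dosing in transiently transfected HepG2 cells, this internal-marker endpoint reports reporter mRNA via RT-PCR with fluorescent primer extension and capillary electrophoresis. DMSO served as negative control and baseline for bidirectional fitting.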

[16] = target: Hepatocyte nuclear factor 6 (Homo sapiens) (UniProt Q9UBC0); experiment: ATG_HNF6_CIS: Attagene CIS-FACTORIAL HepG2 Assay for human Hepatocyte Nuclear Factor 6 (HNF6) (AID 2282952); conditions: HepG2 Attagene cis-factorial HNF6 reporter transcription; actives raise or lower the signal
Sequence of Hepatocyte nuclear factor 6 (Homo sapiens) (Q9UBC0 whole entry, looked up, the tested form may be a part): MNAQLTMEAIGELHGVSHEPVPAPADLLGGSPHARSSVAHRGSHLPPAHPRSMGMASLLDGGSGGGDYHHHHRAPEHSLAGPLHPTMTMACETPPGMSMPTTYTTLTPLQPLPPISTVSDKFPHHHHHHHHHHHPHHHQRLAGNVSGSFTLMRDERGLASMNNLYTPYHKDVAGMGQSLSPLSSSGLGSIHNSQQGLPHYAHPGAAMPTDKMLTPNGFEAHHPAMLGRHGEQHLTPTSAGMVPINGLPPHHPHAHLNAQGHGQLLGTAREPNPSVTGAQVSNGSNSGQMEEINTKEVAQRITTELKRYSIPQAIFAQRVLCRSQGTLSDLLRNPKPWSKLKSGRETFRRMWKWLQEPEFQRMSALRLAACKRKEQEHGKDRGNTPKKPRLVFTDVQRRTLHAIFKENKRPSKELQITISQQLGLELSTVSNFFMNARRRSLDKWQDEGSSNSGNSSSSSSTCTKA
How it was run: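 Reporter mRNA induction or loss in HepG2 after 24 h exposure; transient cis-MRTU transfection; fragments quantified by capillary electrophoresis; bidirectional analysis, DMSO as negative control.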

[17] = ATG_MRE_CIS: Attagene CIS-FACTORIAL HepG2 Assay for human Metal Responsive Element (MRE) (AID 2282954); conditions: HepG2 MRE cis-reporter transcription, Attagene multiplex; actives raise or lower the signal
How it was run: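 Transient MRTU transfection of HepG2 (FuGene 6); 24 h dosing; total RNA → oligo(dT) RT, PCR, 6-FAM primer extension, HpaI cut, CE. Bidirectional fit vs DMSO.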

[18] = target: Hypoxia-inducible factor 1-alpha (Homo sapiens) (UniProt Q16665); experiment: ATG_HIF1a_CIS: Attagene CIS-FACTORIAL HepG2 Assay for human Hypoxia Inducible Factor 1 (HIF1A) (AID 2282951); conditions: HepG2 Attagene cis-factorial HIF1a reporter transcription; actives raise or lower the signal
Sequence of Hypoxia-inducible factor 1-alpha (Homo sapiens) (Q16665 whole entry, looked up): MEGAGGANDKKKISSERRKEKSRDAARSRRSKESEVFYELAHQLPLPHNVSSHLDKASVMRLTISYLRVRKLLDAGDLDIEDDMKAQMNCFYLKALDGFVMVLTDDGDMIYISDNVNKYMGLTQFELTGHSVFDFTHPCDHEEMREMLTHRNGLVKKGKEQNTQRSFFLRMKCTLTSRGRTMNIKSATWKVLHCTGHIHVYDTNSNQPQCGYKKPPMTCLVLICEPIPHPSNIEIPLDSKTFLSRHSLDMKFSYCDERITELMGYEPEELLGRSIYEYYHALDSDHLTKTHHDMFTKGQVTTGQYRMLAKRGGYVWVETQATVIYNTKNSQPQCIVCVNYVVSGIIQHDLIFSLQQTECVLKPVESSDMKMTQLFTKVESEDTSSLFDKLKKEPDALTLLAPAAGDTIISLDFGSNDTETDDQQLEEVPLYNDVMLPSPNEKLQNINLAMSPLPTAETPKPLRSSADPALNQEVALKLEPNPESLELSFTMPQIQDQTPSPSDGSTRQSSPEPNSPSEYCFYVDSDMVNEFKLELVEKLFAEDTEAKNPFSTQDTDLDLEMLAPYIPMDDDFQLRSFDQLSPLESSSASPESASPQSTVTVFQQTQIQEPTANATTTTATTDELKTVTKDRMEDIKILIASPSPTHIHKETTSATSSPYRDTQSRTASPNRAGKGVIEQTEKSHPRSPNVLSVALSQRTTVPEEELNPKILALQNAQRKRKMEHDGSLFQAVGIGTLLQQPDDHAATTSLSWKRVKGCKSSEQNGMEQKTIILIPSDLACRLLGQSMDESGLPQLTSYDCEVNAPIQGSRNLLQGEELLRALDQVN
How it was run: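 HepG2 cells transiently transfected with multiplexed cis-promoter reporter units; reporter mRNA read 24 h after dosing by RT-PCR, 6-FAM primer-extension labelling, HpaI digestion and capillary electrophoresis. Bidirectional fit versus DMSO baseline.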

[19] = target: Bile acid receptor (Homo sapiens) (UniProt Q96RI1); experiment: ATG_IR1_CIS: Attagene CIS-FACTORIAL HepG2 Assay for human Nuclear Receptor Subfamily 1 Group H Member 4 (NR1H4), IR1 submotif (AID 2282946); conditions: IR1 reporter transcription, actives raise or lower the signal
Sequence of Bile acid receptor (Homo sapiens) (Q96RI1 whole entry, looked up, the tested form may be a part): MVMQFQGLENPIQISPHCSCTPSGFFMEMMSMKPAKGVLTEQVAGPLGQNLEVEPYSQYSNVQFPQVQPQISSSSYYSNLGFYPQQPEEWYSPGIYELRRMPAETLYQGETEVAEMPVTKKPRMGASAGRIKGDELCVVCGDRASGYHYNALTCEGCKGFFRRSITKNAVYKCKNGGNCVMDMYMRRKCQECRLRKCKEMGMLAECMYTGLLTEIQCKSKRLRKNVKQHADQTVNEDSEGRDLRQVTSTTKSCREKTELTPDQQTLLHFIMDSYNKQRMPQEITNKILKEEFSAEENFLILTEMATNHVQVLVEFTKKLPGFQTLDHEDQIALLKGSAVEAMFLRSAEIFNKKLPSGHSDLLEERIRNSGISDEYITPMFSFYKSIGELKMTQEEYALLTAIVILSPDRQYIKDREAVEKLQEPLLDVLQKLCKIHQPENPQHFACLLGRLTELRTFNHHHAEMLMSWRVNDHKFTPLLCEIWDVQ
How it was run: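 Cells (human HepG2) carry transiently transfected cis-promoter reporter transcription units. Compounds are incubated 24 h, total RNA is reverse-transcribed and amplified, and labelled fragments are resolved by capillary electrophoresis. Curves use DMSO as baseline.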

[20] = target: Heat shock factor protein 1 (Homo sapiens) (UniProt Q00613); experiment: ATG_HSE_CIS: Attagene CIS-FACTORIAL HepG2 Assay for human Heat Shock Transcription Factor 1 (HSE) (AID 2282953); conditions: HepG2 HSE cis-reporter, Attagene RNA transcription; actives raise or lower the signal
Sequence of Heat shock factor protein 1 (Homo sapiens) (Q00613 whole entry, looked up): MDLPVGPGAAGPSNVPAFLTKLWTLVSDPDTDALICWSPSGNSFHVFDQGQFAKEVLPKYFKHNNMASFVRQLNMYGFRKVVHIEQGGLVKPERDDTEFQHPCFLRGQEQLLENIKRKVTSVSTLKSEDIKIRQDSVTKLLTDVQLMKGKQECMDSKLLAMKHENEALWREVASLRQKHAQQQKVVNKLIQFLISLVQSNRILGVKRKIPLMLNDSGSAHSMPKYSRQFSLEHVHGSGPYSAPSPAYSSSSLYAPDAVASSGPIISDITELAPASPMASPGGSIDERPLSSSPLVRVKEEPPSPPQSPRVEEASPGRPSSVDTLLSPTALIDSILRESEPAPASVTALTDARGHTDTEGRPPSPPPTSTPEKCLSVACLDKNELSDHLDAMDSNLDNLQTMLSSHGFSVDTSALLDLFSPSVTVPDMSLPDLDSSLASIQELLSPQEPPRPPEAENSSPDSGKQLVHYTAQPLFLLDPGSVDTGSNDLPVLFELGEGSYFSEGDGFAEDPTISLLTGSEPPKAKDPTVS
How it was run: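 Reporter mRNA induction in HepG2 is measured 24 h after dosing, using transiently transfected multiplexed cis-regulated reporter units. Signal comes from capillary electrophoresis of labelled RT-PCR products, with DMSO as negative control.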

CC(C)(C)c1ccc(S)cc1
outcome [1]: inactive | outcome [2]: inactive | outcome [3]: inactive | outcome [4]: inactive | outcome [5]: inactive | outcome [6]: inactive | outcome [7]: inactive | outcome [8]: inactive | outcome [9]: inactive | outcome [10]: inactive | outcome [11]: inactive | outcome [12]: inactive | outcome [13]: inactive | outcome [14]: inactive | outcome [15]: inactive | outcome [16]: inactive | outcome [17]: inactive

OC[C@H]1O[C@@H](O[C@H]2[C@H](O)[C@@H](O)[C@H](O)O[C@@H]2CO)[C@H](O)[C@@H](O)[C@H]1O
outcome [1]: inactive | outcome [2]: inactive | outcome [3]: inactive | outcome [4]: inactive | outcome [5]: inactive | outcome [6]: inactive | outcome [7]: inactive | outcome [8]: inactive | outcome [9]: inactive | outcome [10]: inactive | outcome [11]: inactive | outcome [12]: inactive | outcome [13]: inactive | outcome [14]: inactive | outcome [15]: inactive | outcome [18]: inactive | outcome [16]: inactive | outcome [17]: inactive

CC(C)(O)CCc1ccccc1
outcome [1]: inactive | outcome [2]: inactive | outcome [3]: inactive | outcome [4]: inactive | outcome [5]: inactive | outcome [6]: inactive | outcome [7]: inactive | outcome [8]: inactive | outcome [9]: inactive | outcome [10]: inactive | outcome [11]: inactive | outcome [19]: inactive | outcome [12]: inactive | outcome [13]: inactive | outcome [14]: inactive | outcome [15]: inactive | outcome [18]: inactive | outcome [16]: inactive | outcome [20]: inactive | outcome [17]: inactive

c1ccc2scnc2c1
outcome [1]: inactive | outcome [2]: inactive | outcome [3]: inactive | outcome [4]: inactive | outcome [5]: inactive | outcome [6]: inactive | outcome [7]: inactive | outcome [8]: inactive | outcome [9]: inactive | outcome [10]: inactive | outcome [11]: inactive | outcome [12]: inactive | outcome [13]: inactive | outcome [14]: inactive | outcome [15]: inactive | outcome [18]: inactive | outcome [16]: inactive | outcome [20]: inactive | outcome [17]: inactive

C[C@H](CCC(=O)O)[C@H]1CC[C@H]2[C@@H]3CC[C@@H]4C[C@H](O)CC[C@]4(C)[C@H]3CC[C@]12C
AC50 [1]: 25.3 µM (active) | AC50 [2]: 64.2 µM (active) | outcome [3]: inactive | AC50 [4]: 25.2 µM (active) | AC50 [5]: 169 µM (active) | outcome [6]: inactive | outcome [7]: inactive | AC50 [8]: 170 µM (active) | outcome [9]: inactive | outcome [10]: inactive | outcome [11]: inactive | outcome [12]: inactive | AC50 [13]: 27.4 µM (active) | outcome [14]: inactive | outcome [15]: inactive | AC50 [16]: 146 µM (active) | AC50 [20]: 25.6 µM (active) | AC50 [17]: 26.4 µM (active)

NC(N)=S
outcome [1]: inactive | outcome [2]: inactive | outcome [3]: inactive | outcome [4]: inactive | outcome [5]: inactive | outcome [6]: inactive | outcome [7]: inactive | outcome [8]: inactive | outcome [9]: inactive | outcome [10]: inactive | outcome [11]: inactive | outcome [19]: inactive | outcome [12]: inactive | outcome [13]: inactive | outcome [14]: inactive | outcome [15]: inactive | outcome [18]: inactive | outcome [16]: inactive | outcome [17]: inactive

S=c1[nH][nH]c(=S)s1
outcome [1]: inactive | outcome [2]: inactive | outcome [3]: inactive | outcome [4]: inactive | outcome [5]: inactive | outcome [6]: inactive | outcome [7]: inactive | outcome [8]: inactive | outcome [9]: inactive | outcome [10]: inactive | outcome [11]: inactive | outcome [12]: inactive | outcome [13]: inactive | outcome [14]: inactive | outcome [15]: inactive | outcome [18]: inactive | outcome [16]: inactive | outcome [20]: inactive
